PubChem BioAssay AID1508600 (Functional Genomics Laboratory (NCATS/FGL), 2020)
About 3,700 (7%) of roughly 53,000 sequences were called active.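 Rule for the calls: active = gene knockdowns whose robust z-score for IL-1 alpha signal is at least 2 or at most -2, so actives lie on both sides; inactive = the rest.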 Many of the other results were omitted from the sample, so actives are more common in it than they were.

Experiment: Components of the Cytosolic LPS Sensing Pathway: Gene Identification via Genome-wide siRNA Screen;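 note: robust z of the log signal after scaling to non-targeting control siRNA wells of the plate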
Conditions: RAW264.7 macrophages, IL-1a HTRF, actives lie on both sides, screened at 100 nM (by protocol), cells primed 5 h with Pam3CSK4 first
In short: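 RAW264.7 mouse macrophages reverse-transfected with single siRNAs (100 nM final) for 48h, primed with Pam3CSK4 for 5 hours, then transfected with LipidA for 24 hour. Supernatant IL-1a read by HTRF; values normalized to negative-control median, log-transformed robust z-scores.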

Sequence	z-score
GCCGUCUUUACAUUCCUGATT against Olfr605	0.8 (inactive)
GCAACACACUGCUUCCUGGTT against Tmem19	-1.38 (inactive)
GGACAAGAUAGGAGGAGACTT against Abhd16a	-0.776 (inactive)
GGCAUUAUCUACAUGCACATT against Olfr1287	0.228 (inactive)
GGACAACUACAUUGUACUGTT against Insr	-1.16 (inactive)
GCCGAGUGAAUGAAAGGACTT against Ppp1r32	-0.758 (inactive)
GGCAAAUGAGAAACAGCAATT against Cxcl16	-2.23 (active)
GCAAUAAUCGUUCUCAAAATT against Prkab1	1.5 (inactive)
GCAACAUUGGAUGUACUCATT against Hdac10	-2.63 (active)
CCGUAUUAGAAAGUAGAUATT against Arpp19	2.01 (active)
GCUUCGAUACCUUCAAACCTT against Stom	-3.7 (active)
GGCACCGCUAUUCAGAAUUTT against Fgf23	0.755 (inactive)
GGUGCAACCAGUGUGUGAUTT against St6galnac6	4.22 (active)
GGGAUAUGUGACUAUGUUATT against Slc5a7	-0.138 (inactive)
GGAAGGACCAAAGCUUUCUTT against Olfr1123	0.982 (inactive)
GGAGGAUAUGAGCAAGUACTT against Isg20	-0.476 (inactive)
GCACGAGGAUUCAGAUAUCTT against Gusb	-0.449 (inactive)
GGACACUAUGACGGAAGUATT against Apoe	-1.13 (inactive)
GGAAGAAAUGCAGGUGUGGTT against Gab3	-2.15 (active)
CGAGAAUACAUUGAGGAGUTT against Hook2	0.926 (inactive)
CCACAGGGAGACAUGAUAUTT against Coprs	-0.292 (inactive)
CGAAACACUCAAGGUUGUATT against Creb3l2	-0.314 (inactive)

Sequence	z-score
GGACAUCAUCCAGGAAAACTT against Bcar3	-0.347 (inactive)
GGAGAACAAGAUCUUACAGTT against Cby2	-0.703 (inactive)
GCGAACUUUUACAUUUCGATT against Gmpr	0.272 (inactive)
AAACCAUACUUGAAAGAAATT against Olfr943	-0.36 (inactive)
GGGUAUAUUUCCUUCCAGCTT against Dock4	-0.105 (inactive)
CCCUCCGUGUUUUUAAGAUTT against Tbl2	0.176 (inactive)
GGAAUUAACGUGUUUCUGUTT against Tor1aip2	1.14 (inactive)
GGUGUUAGAUUCUUUGUAATT against Cst6	2.04 (active)
GGAGUGAAGGGUCAUCCAGTT against Col9a2	5.07 (active)
GGACCAGACAGGAAGUAUUTT against Snx20	2.3 (active)
GCGAUUCUGUAAAGAGCGCTT against Nme1	1.9 (inactive)
GCUAGUGUGAUACCAUUUATT against Nab1	1.63 (inactive)
GCGACCAUUUCGUUUUAGUTT against Frat1	1.07 (inactive)
GCAAAAGGAAACGAUCUCATT against Fbxo43	-0.302 (inactive)
GCCAUAUCAACUCAGAUCATT against Ssh2	5.04 (active)
GCCCAAAGGUCAAGGAUAUTT against Rptn	-0.036 (inactive)
GGAUAAUUAUAGGAAGAGCTT against Ncapd3	-0.507 (inactive)
GGAUCACUGACUUUGAAUUTT against Mob2	-0.654 (inactive)
GGCUAUUUUGCUGUACCUCTT against Gbgt1	0.589 (inactive)
GCUACGCUUCCUUAUUUGCTT against Tubgcp3	0.525 (inactive)
CCUGGCACUCAUAGUAUACTT against Tm6sf2	-2.33 (active)
GGUUCAUUGUGUCUCUGGCTT against Grk1	-0.378 (inactive)

Sequence	z-score
GGUAUUGAAAUGGAAAAGGTT against D6Wsu163e	-1.2 (inactive)
GCAGUAUAAGAAUUUCAUGTT against Thada	-0.325 (inactive)
GGACCUUUCUCAACUACUATT against Edem2	-0.706 (inactive)
GGAAAAGGUUAAACUUUGATT against Cenpc1	0.165 (inactive)
GGUGAAGGUACGAGUAAGATT against Prkra	-0.809 (inactive)
GGUCGACAGACUCUUGCAUTT against Mylk3	-0.982 (inactive)
GGUUCUUGCUGAGAGCAUGTT against Rft1	0.943 (inactive)
GGCCAAUAGGACAUAUCUATT against Qprt	-0.443 (inactive)
GCCAUUCAAAAAUCAGCCGTT against Ddi2	-2.02 (active)
GCUUACCAGAUUGUAUGUATT against Mrgpra1	0.533 (inactive)
CGUGCUCAUUUAGGUUAUATT against Zfp57	1.15 (inactive)
GGGAAUAUGUGAAACAGACTT against Syk	-0.229 (inactive)
GGUCCUACAAAAAGAUGGATT against Mettl7b	-0.536 (inactive)
GCCAAAUGGUGUCAAUAUUTT against Rab33a	0.277 (inactive)
GGACCUAAGGGAUCUAUUGTT against Col5a3	0.000962 (inactive)
CGUCUUACACGGUUCAAAGTT against Tbc1d10a	0.809 (inactive)
GUUGAUGGAAACCAUGGAATT against Phf11d	-0.504 (inactive)
GGAACCUCUUGGACAAAGATT against Cpne5	2.17 (active)
GGAGUGUUUUGCAGUUUUATT against Dcstamp	4.39 (active)
GGACCUGAGAGACUCUUUGTT against Ip6k2	-3 (active)
CGCGGCAUAAACAUGUAAATT against Gatc	-1.07 (inactive)
CGCCAAUAUGGCCAUUGACTT against Ikzf2	-0.304 (inactive)

Sequence	z-score
GGGAGGAGAGUGAUUGAGATT against A730013G03Rik	0.682 (inactive)
GGCACUUCUUAAUCCCACATT against Nfe2	-2.41 (active)
CCAGACAGAAGGGUUAGCUTT against Mrps36	-2.03 (active)
GCUAGGAUGUCUGAAAGAGTT against Ccdc178	0.266 (inactive)
GGAUAAAGAAGGUAUUCUUTT against Mccc1	-0.891 (inactive)
CCUUGAUUGAGCCUGACUUTT against Hook2	0.543 (inactive)
CGAAAAUAUGGAUACUACUTT against Ippk	0.732 (inactive)
GCCCUCUUGUGAUUAAGCATT against Esr1	-0.959 (inactive)
UGGUCACCUUUCUCUUAUUTT against Tas2r140	-0.575 (inactive)
GGAGAUUGAGAACACAAGCTT against Hipk2	2.37 (active)
GGAUGUUGUGGGAAAUGACTT against Plaat1	-0.27 (inactive)
CGGAUUCAUCAGUUUGGUATT against Cdc7	0.274 (inactive)
GCGGCGAUACUUCUACUUGTT against Grk2	-0.584 (inactive)
GCUAUUGACAUAAUGAGGCTT against Nfe2l3	-1.41 (inactive)
GGCCAUUAAUUACUACGAGTT against Ttc21a	0.368 (inactive)
GGUCUACGCGCUCUAUGAATT against Gpr150	-1.03 (inactive)
GCUGAAAACACACCUAGCATT against Gin1	1.19 (inactive)
GGGAGAAGGUAAGUGCAUGTT against Golga7b	-0.343 (inactive)
GCUAAAGCUAAGAUUGAAGTT against Poli	-0.0266 (inactive)
GGAUCAGGAAGUAAACUUCTT against S100a6	2.57 (active)
GCCAAGCUCGCCAAGAUUATT against P4ha2	0.273 (inactive)
GCCUGAGAAGAUAGACUGATT against Pigs	0.114 (inactive)

Sequence	z-score
CACUGCUGUAAUCCCUAUGTT against Olfr1002	0.4 (inactive)
GCUGAGAGUGAACCGAUGUTT against Dyrk4	1.54 (inactive)
GGCUCCAUCAAGAAAAGUUTT against Usp21	0.681 (inactive)
GCCUUCAUUAUUUUAAUGCTT against Ilf3	0.0185 (inactive)
GGAGUAACUAUUCCCAAUUTT against Herc1	1.41 (inactive)
GGAGCUGCUAUGUACACAUTT against Bptf	0.364 (inactive)
GGAAGACUACAUAAGAGACTT against Cxcl9	0.103 (inactive)
CGCAUUUUCUCUCGAGCUUTT against Slc25a30	-0.34 (inactive)
GGAGGCAUUCGCAUAGACGTT against Tra2a	1.68 (inactive)
GCUAACACAACGAGAGAAGTT against Ushbp1	-2.39 (active)
GGGUUGCCACAUGUUAUAUTT against Smad2	-0.0821 (inactive)
CGCCCUUGGAGGUUAAUCATT against Nsg2	0.26 (inactive)
GCUAGACCCAUAAUAAAACTT against Synpo2l	-0.851 (inactive)
GGAGAGCUGGAACAAUAGCTT against Bcl2l2	2.26 (active)
GCCACAGAAAGUGAUUGAGTT against Rbp7	-0.418 (inactive)
GGUUGAAGGCCAAUUCAAATT against Lrrc10	2.94 (active)
GGACACUUUCUCAUAUCAUTT against Abca9	2.06 (active)
GGAUUUGGGUUUUCUAUAATT against Cfb	-0.0373 (inactive)
GGACUUCUUGGACCUACUUTT against F5	-1.55 (inactive)
GGAUGAACUCAUGAGAGCCTT against Cyb5r4	-0.323 (inactive)
